For eleven molecules, outcome and AC50 results are on record in PubChem BioAssay (EPA / NIEHS).

Broadly, the AC50 is the concentration at which the activity in the assay is half-maximal.

Assay [1] deals with Hepatocyte nuclear factor 4-alpha (Homo sapiens) (UniProt P41235). The assay is described as follows: ATG_HNF4a_TRANS: Attagene TRANS-FACTORIAL HepG2 Assay for human Hepatocyte Nuclear Factor 4 alpha (HNF4a) (AID 2282982; active = hit-call score of the fitted dose curve at least 0.9, where 1 is the maximum). The conditions noted are these: HepG2 HNF4a transactivation reporter, mRNA readout. The procedure, abridged:
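Using HepG2 liver cells transfected with GAL4-UAS reporter units, chemical-induced mRNA increases were assessed after 24 hours. Fluorescent RT-PCR fragments were separated by capillary electrophoresis and compared with DMSO negative controls.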

A short description of assay [2]: ATG_M_06_TRANS: Attagene TRANS-FACTORIAL HepG2 Assay for M06 Transcription Factor (Internal Marker) (AID 2282983; active = hit-call score of the fitted dose curve at least 0.9, where 1 is the maximum). The note with it: HepG2 Attagene TRANS M06 internal marker reporter. The procedure, abridged:
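Background control endpoint: reporter mRNA from transiently transfected HepG2 after 24 h dosing, detected by RT-PCR with capillary electrophoresis fluorescence. Analysed for gain versus DMSO.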

Assay [3] has as its target Nuclear receptor subfamily 4 group A member 2 (Homo sapiens) (UniProt P43354). The assay is described as follows: ATG_NURR1_TRANS: Attagene TRANS-FACTORIAL HepG2 Assay for human Nuclear Receptor Related Protein 1 (NURR1) (AID 2282985; active = hit-call score of the fitted dose curve at least 0.9, where 1 is the maximum). The conditions noted are these: HepG2 Attagene TRANS reporter, mRNA readout. A digest of the protocol: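 Chimeric NR-Gal4 proteins were expressed in human HepG2 cells bearing GAL4-UAS reporter units, and induced reporter mRNA was quantified 24 h post-dosing by RT-PCR and capillary electrophoresis.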

Assay [4] concerns the target Transcriptional activator Myb (Homo sapiens) (UniProt P10242). The assay is described as follows: ATG_Myb_CIS: Attagene CIS-FACTORIAL HepG2 Assay for human Myeloblastosis (Myb) Proto-Oncogene Transcription Factor (AID 2282986). The note with it: HepG2 Attagene CIS-FACTORIAL Myb reporter transcription; actives raise or lower the signal. A digest of the protocol: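 Reporter mRNA is quantified by RT-PCR and capillary electrophoresis 24 h after dosing HepG2 cells transfected with cis-regulated reporter units, which track endogenous transcription factor activity. Gain and loss of signal are fitted versus DMSO baseline.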

For assay [5], the target named is Nuclear respiratory factor 1 (Homo sapiens) (UniProt Q16656). The assay is described as follows: ATG_NRF1_CIS: Attagene CIS-FACTORIAL HepG2 Assay for human Nuclear Respiratory Factor 1 (NRF1) Orphan Gene (AID 2282987). The note with it: HepG2 NRF1 cis-element reporter, Attagene multiplex; actives raise or lower the signal. The procedure, abridged: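 Endogenous NRF1-driven reporter transcription in transfected HepG2 cells after 24 h treatment. Readout: RT-PCR products, 6-FAM labelled and resolved by capillary electrophoresis; changes fitted both directions relative to DMSO.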

A short description of assay [6]: ATG_NFI_CIS: Attagene CIS-FACTORIAL HepG2 Assay for human Nuclear Factor I (NFI) (AID 2282989). The conditions noted are these: HepG2 cis-regulatory reporter, NFI response element transcription; actives raise or lower the signal. A digest of the protocol: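 HepG2, transient MRTU, 24 h exposure; RNA→cDNA→PCR→FAM label→HpaI→CE fluorescence. Bidirectional fit, DMSO = baseline.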

For assay [7], the target named is Myc proto-oncogene protein (Homo sapiens) (UniProt P01106). Put plainly: ATG_Myc_CIS: Attagene CIS-FACTORIAL HepG2 Assay for human Myelocytomatosis (Myc) Proto-Oncogene Transcription Factor (AID 2282990). The note with it: HepG2, Attagene cis-reporter transcription factor activity; actives raise or lower the signal. A digest of the protocol:
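DMSO-normalised, bidirectionally fitted reporter mRNA signal. HepG2 cells transfected with cis reporter constructs, treated 24 h; transcripts detected by RT-PCR, 6-FAM primer extension and CE.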

A short description of assay [8]: ATG_NF_kB_CIS: Attagene CIS-FACTORIAL HepG2 Assay for human Nuclear Factor Kappa B (NF-kB) (AID 2282991). The conditions noted are these: HepG2 Attagene cis-factorial NF-kB reporter mRNA; actives raise or lower the signal. The procedure, abridged: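 Readout is reporter transcript level, gain or loss versus DMSO, measured 24 h post-dose via RT-PCR, fluorescent labelling and capillary electrophoresis. Human HepG2 liver cells carried transiently transfected CIS reporter constructs reflecting endogenous factors.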

A short description of assay [9]: ATG_NRF2_ARE_CIS: Attagene CIS-FACTORIAL HepG2 Assay for human Nuclear Factor Erythroid 2 Related Factor 2 (NFR2) response to Antioxidant Response Elements (ARE) (AID 2282992). The note with it: HepG2 Attagene ARE/NRF2 reporter, transcription factor activity; actives raise or lower the signal. A digest of the protocol:
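Readout: reporter mRNA quantified by RT-PCR plus FAM-labelled primer extension, HpaI digestion and capillary electrophoresis, 24 h after dosing transfected HepG2 cells. Gain or loss of signal is fitted bidirectionally against DMSO baseline.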

Assay [10] concerns the target Cellular tumor antigen p53 (Homo sapiens) (UniProt P04637). Put plainly: ATG_p53_CIS: Attagene CIS-FACTORIAL HepG2 Assay for human p53 Transcription Factor (AID 2282994). The conditions noted are these: HepG2 p53 cis-element reporter, Attagene mRNA; actives raise or lower the signal. The procedure, abridged:
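Read-out: reporter mRNA by RT-PCR plus capillary electrophoresis with fluorescence detection. Human HepG2 liver cells carried transfected multi-reporter cis-element constructs, dosed 24 h. Gain or loss of signal fitted bidirectionally against DMSO control.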

In assay [11] the target is human Peroxisome Proliferator-activated Receptor alpha (PPARa), PPARA (gene 5465) (UniProt Q07869). Put plainly: ATG_PPARa_TRANS: Attagene TRANS-FACTORIAL HepG2 Assay for human Peroxisome Proliferator-activated Receptor alpha (PPARa) (AID 2283001; active = hit-call score of the fitted dose curve at least 0.9, where 1 is the maximum;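 for AC50: potency for gain of reporter signal over DMSO so agonist or activator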). The procedure, abridged:
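Exposure: 24 h, transiently transfected HepG2 cells. Endpoint: GAL4-UAS reporter mRNA, RT-PCR with capillary electrophoresis fluorescence. Baseline: DMSO; increases fitted.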

The target in assay [12] is human Peroxisome Proliferator-activated Receptor delta (PPARd), PPARD (gene 5467) (UniProt Q03181). Put plainly: ATG_PPARd_TRANS: Attagene TRANS-FACTORIAL HepG2 Assay for human Peroxisome Proliferator-activated Receptor delta (PPARd) (AID 2283002; active = hit-call score of the fitted dose curve at least 0.9, where 1 is the maximum). A digest of the protocol: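 Measured quantity: GAL4-UAS reporter transcript induction in HepG2 after 24 h chemical dosing, with NR-Gal4 chimeras supplied by transient transfection. Detection by RT-PCR and capillary electrophoresis; upward fit against DMSO.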

The nature of assay [13]: ATG_Oct_MLP_CIS: Attagene CIS-FACTORIAL HepG2 Assay for human Octamer-Binding Transcription Factor (Oct) (AID 2282993). The note with it: HepG2 Attagene cis-factorial Oct reporter, mRNA; actives raise or lower the signal. A digest of the protocol:
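Multiplexed cis-reporter assay in human liver HepG2 cells, 24 h incubation. Reporter RNA amplified and labelled, then resolved by capillary electrophoresis; DMSO serves as negative control and baseline.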

A short description of assay [14]: BSK_3C_TissueFactor: BioMAP Diversity Plus: 3C Assay for Tissue Factor Biomarker Activity (AID 2282997). The note with it: BioMAP 3C HUVEC, tissue factor biomarker readout; actives raise or lower the signal. A digest of the protocol: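 After a 24 h chemical exposure of primary human umbilical vein endothelial cells, Tissue Factor levels were quantified by ELISA.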

The nature of assay [15]: BSK_3C_uPAR: BioMAP Diversity Plus: 3C Assay for Urokinase-type plasminogen activator receptor (uPAR) Biomarker Activity (AID 2282998). The conditions noted are these: BioMAP 3C HUVEC, uPAR biomarker ELISA; actives raise or lower the signal. A digest of the protocol: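 Dose primary human umbilical vein endothelial cells, incubate 24 h, measure cell-surface uPAR by ELISA, then fit the signal in both directions against the DMSO negative control.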

Assay [16] in a line: BSK_3C_VCAM1: BioMAP Diversity Plus: 3C Assay for Vascular cell adhesion molecule 1 (VCAM1) Biomarker Activity (AID 2282999). The note with it: BioMAP 3C HUVEC, VCAM1 ELISA, cytokine-stimulated; actives raise or lower the signal. The procedure, abridged:
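Vascular primary endothelium (human umbilical vein) was exposed to chemicals and assayed 24 h later. VCAM-1 levels came from ELISA, with DMSO serving as baseline for bidirectional fitting.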
(In an ELISA, binding on a coated surface is turned into a signal by an enzyme label.)

Assay [17] can be described thus: BSK_4H_Eotaxin3: BioMAP Diversity Plus: 4H Assay for Eotaxin 3 Biomarker Activity (AID 2283000).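 For outcome: CCL26 protein level quantified by ELISA in parallel with SRB cytotoxicity check.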 The note with it: primary human endothelial cells (HUVEC); actives raise or lower the signal. A digest of the protocol: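 Chemicals were added to human umbilical vein endothelium cultures, and Eotaxin-3 was quantified by ELISA at 24 h. Values were derived by bidirectional fitting with DMSO serving as negative control and activity baseline.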

Read-out in assay [18]: Intercellular Adhesion Molecule 1 (ICAM1), ICAM1 (gene 3383)
Put plainly: BSK_3C_ICAM1: BioMAP Diversity Plus: 3C Assay for Intercellular Adhesion Molecule 1 (ICAM1) Biomarker Activity (AID 2283003). The conditions noted are these: primary human endothelial cells (HUVEC); actives raise or lower the signal. The procedure, abridged: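 Using DMSO as baseline, bidirectional curve fitting was applied to ICAM-1 ELISA signals from HUVEC in the 3C system, measured 24 h after compound addition.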

The structures appear in SMILES notation. “And” between values parts separate entries of the source, which are not always exact repeats. Equal values may be shown once. Inconclusive results are not listed. Some compounds were tested as several samples or in several runs, with calls that do not always agree. The source made the active and inactive calls. Rule for the calls, unless noted: active = hit-call score of the fitted dose curve at least 0.9, where 1 is the maximum; inactive = score below 0.9.

Chain of Nuclear respiratory factor 1 (Homo sapiens) (Q16656 whole entry, looked up): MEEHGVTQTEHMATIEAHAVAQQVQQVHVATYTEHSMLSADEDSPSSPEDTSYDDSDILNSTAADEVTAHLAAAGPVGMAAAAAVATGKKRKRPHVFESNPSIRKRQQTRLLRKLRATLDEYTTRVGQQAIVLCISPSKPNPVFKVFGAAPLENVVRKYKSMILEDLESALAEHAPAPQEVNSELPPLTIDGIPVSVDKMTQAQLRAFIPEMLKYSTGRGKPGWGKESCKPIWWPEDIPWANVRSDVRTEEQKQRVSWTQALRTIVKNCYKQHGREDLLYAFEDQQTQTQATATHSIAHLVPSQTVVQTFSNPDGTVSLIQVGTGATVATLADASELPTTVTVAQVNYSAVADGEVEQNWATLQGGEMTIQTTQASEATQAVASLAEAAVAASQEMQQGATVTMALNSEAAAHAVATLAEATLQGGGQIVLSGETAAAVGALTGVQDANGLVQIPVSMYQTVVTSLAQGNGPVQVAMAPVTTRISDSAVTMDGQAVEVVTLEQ
Chain of human Peroxisome Proliferator-activated Receptor delta (PPARd), PPARD (gene 5467) (Q03181 whole entry, looked up, the tested form may be a part): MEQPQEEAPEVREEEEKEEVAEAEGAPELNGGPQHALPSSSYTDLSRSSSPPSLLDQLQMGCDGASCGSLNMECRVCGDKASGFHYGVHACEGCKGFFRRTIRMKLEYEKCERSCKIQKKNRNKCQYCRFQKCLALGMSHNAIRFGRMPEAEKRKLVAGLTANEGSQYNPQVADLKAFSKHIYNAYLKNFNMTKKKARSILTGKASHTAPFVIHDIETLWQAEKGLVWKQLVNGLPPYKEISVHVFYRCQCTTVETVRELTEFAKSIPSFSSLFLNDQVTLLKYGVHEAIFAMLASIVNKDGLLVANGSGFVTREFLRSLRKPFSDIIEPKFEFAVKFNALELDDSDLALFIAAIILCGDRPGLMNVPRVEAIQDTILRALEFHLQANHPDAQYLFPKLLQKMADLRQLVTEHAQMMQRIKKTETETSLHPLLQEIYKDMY
Chain of Cellular tumor antigen p53 (Homo sapiens) (P04637 whole entry, looked up): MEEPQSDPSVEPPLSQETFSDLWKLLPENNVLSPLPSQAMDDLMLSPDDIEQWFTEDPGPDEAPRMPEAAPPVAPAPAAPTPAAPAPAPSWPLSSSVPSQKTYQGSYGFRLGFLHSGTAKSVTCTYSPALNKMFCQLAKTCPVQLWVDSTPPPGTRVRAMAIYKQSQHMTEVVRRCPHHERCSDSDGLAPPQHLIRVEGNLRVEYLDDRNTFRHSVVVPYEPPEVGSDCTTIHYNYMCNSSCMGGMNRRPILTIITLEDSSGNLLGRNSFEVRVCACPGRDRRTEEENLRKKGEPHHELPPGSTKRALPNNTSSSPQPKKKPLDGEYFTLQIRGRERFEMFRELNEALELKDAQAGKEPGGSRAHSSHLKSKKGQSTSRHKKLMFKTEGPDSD
Chain of Myc proto-oncogene protein (Homo sapiens) (P01106 whole entry, looked up): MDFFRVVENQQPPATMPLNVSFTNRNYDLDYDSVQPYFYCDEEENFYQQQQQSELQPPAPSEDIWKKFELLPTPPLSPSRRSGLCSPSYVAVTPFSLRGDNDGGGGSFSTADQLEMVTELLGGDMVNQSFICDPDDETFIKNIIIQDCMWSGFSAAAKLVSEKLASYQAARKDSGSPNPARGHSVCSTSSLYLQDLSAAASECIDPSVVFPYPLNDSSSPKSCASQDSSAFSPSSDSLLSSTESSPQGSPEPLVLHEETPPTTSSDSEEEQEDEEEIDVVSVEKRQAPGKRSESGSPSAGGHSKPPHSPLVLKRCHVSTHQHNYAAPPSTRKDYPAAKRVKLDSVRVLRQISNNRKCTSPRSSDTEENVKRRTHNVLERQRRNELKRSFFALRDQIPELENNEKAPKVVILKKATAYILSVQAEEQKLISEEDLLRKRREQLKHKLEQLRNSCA
Chain of human Peroxisome Proliferator-activated Receptor alpha (PPARa), PPARA (gene 5465) (Q07869 whole entry, looked up, the tested form may be a part): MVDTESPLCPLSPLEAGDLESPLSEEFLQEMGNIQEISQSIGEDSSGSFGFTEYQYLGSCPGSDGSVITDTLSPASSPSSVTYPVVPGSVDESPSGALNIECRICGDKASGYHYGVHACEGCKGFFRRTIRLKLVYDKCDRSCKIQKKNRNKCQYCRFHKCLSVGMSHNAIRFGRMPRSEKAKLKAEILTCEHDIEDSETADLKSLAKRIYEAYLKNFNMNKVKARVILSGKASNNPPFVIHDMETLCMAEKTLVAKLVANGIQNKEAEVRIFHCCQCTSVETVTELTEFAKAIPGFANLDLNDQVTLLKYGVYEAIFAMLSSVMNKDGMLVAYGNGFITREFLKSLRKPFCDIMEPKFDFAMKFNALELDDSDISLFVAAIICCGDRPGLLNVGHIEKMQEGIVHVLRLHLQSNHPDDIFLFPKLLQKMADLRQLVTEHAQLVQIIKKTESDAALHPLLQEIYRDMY
Chain of Hepatocyte nuclear factor 4-alpha (Homo sapiens) (P41235 whole entry, looked up, the tested form may be a part): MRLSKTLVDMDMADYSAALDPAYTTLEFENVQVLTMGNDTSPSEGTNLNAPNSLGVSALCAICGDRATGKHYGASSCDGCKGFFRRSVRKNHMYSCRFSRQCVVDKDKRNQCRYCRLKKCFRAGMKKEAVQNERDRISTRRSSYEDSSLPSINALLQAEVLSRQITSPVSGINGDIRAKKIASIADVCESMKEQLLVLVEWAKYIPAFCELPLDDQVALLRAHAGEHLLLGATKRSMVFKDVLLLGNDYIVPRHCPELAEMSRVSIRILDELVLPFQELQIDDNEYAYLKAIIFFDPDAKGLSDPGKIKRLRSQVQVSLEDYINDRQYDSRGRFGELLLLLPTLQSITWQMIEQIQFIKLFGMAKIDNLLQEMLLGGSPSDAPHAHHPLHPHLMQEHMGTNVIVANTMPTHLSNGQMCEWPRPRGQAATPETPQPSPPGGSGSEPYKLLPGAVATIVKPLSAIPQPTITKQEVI
Chain of Transcriptional activator Myb (Homo sapiens) (P10242 whole entry, looked up): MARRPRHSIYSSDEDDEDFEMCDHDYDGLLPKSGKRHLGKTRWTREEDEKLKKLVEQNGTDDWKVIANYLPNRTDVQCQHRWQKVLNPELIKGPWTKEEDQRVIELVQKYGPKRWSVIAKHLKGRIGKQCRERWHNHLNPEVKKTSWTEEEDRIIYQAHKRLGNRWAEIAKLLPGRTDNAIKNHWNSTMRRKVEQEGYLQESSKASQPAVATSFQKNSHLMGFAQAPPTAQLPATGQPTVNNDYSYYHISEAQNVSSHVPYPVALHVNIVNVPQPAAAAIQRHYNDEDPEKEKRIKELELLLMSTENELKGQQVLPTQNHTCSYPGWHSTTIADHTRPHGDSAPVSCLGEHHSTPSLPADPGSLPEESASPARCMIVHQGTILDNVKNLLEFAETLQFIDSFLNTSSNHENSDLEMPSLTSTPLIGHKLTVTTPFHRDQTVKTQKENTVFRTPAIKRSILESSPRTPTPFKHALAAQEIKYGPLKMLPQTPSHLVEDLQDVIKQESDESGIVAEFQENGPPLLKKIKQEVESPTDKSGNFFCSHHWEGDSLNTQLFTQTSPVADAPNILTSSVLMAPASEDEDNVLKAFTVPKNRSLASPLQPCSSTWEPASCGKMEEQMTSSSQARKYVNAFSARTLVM
Chain of Nuclear receptor subfamily 4 group A member 2 (Homo sapiens) (P43354 whole entry, looked up, the tested form may be a part): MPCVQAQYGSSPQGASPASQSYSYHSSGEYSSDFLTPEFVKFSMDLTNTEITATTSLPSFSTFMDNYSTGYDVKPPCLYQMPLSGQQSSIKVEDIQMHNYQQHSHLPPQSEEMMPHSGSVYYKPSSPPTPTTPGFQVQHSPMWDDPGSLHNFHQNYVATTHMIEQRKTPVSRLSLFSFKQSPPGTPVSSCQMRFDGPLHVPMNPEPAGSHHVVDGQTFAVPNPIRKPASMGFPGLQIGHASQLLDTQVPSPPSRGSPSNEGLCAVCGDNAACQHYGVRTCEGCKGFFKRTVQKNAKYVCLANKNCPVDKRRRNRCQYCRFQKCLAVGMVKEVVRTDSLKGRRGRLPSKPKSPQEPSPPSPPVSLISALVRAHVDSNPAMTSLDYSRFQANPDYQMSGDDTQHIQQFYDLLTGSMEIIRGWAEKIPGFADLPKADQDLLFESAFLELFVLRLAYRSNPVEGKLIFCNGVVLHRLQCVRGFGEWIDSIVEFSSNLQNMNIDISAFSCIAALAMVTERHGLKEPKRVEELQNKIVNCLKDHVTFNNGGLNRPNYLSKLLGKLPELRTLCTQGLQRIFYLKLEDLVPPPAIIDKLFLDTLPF

Turning to `C[C@H]1O[C@@H](O[C@H]2[C@@H](O)C[C@H](O[C@H]3[C@@H](O)C[C@H](O[C@H]4CC[C@@]5(C)[C@H](CC[C@@H]6[C@@H]5CC[C@]5(C)[C@@H](C7=CC(=O)OC7)CC[C@]65O)C4)O[C@@H]3C)O[C@@H]2C)C[C@H](O)[C@@H]1O`, the molecule was classed as inactive in [1], in assay [2], in [3], in [5], in assay [8] and in [9]. Also, the outcome in [10] and in assay [12] was inactive. The half-maximal activity concentration (AC50) is 0.0564 µM (active) in [4], 0.171 µM (active) in assay [6], 23.9 µM (active) in assay [7] and 0.0564 µM (active) in assay [11].
For `Oc1cccc2cccnc12`, the molecule was classed as inactive in assay [1], in [2], in assay [4], in [5], in assay [6] and in assay [7]. Also, the molecule was called inactive in [13], in assay [10], in [14], in assay [15], in assay [11] and in assay [12]. In addition, the AC50 was 15.3 µM (active) and 1.64 µM (active) in [9]; 167 µM (active) in [13]; 10.4 µM (active) in assay [16]; 2.69 µM (active) in [17].
For the molecule `OCc1ccco1`, the result in assay [1], in [2], in assay [4], in assay [5], in [6] and in [7] was inactive. Further, the result in assay [8], in assay [10], in assay [14], in assay [15], in assay [17] and in assay [18] was inactive. Also, the concentration at half-maximal activity (AC50) in assay [9] is 49.6 µM (active).
`CC1CN1P(=O)(N1CC1C)N1CC1C` (centres undefined): the outcome in assay [1], in [2], in assay [4], in assay [5], in assay [6] and in [7] was inactive. The molecule was called inactive in assay [8], in assay [9] and in assay [11].
With `CCC1(c2ccc(N)cc2)CCC(=O)NC1=O` (centres undefined), the call in assay [1], in assay [2], in [4], in assay [5], in assay [6] and in assay [7] was inactive. In addition, the result in assay [13] was inactive.
Regarding `CCCCCCCCCl`, the result in assay [1], in assay [2], in assay [3], in [4], in [5] and in assay [6] was inactive. Moreover, the molecule was classed as inactive in assay [7], in assay [8], in assay [13], in [10] and in [12].
For `O=C(NCO)NCO`, the outcome in assay [1], in assay [2], in [4], in assay [5], in assay [6] and in [7] was inactive. For the same molecule, the call in assay [8], in assay [9], in assay [13], in [10] and in [11] was inactive.
With `CC(C#N)CCC#N` (centres undefined), the outcome in assay [1], in assay [2], in assay [3], in [4], in assay [5] and in [6] was inactive. Further, the call in assay [7], in assay [8], in assay [9], in [13], in [10] and in [12] was inactive.
In the case of `c1ccc(N=NNc2ccccc2)cc1`, the result in assay [1], in assay [2], in assay [4], in assay [5], in assay [10] and in assay [11] was inactive. In [12], the outcome was inactive. For the same molecule, the half-maximal activity concentration (AC50) in assay [3] was 39.7 µM (active); in assay [6], 180 µM (active); in assay [7], 168 µM (active); in assay [9] it was 30.9 µM (active).
Consider `O=CC=O`, for which the outcome in assay [1], in [2], in assay [4], in assay [5], in [6] and in assay [7] was inactive. Besides, the result in assay [9], in assay [11] and in [12] was inactive.
For `Nc1ccc(N=Nc2ccc(-c3ccc(N=Nc4c(S(=O)(=O)O)cc5cc(S(=O)(=O)O)c(N=Nc6ccccc6)c(O)c5c4N)cc3)cc2)c(N)c1`, the result in assay [1], in [2], in assay [3], in assay [4], in assay [5] and in assay [6] was inactive. Besides, the call in assay [7], in assay [8], in [9], in [13], in assay [10] and in assay [11] was inactive. Also, the molecule was called inactive in [12].
